Measured values taken from paper PMC4336329 (PLoS ONE, 2015).
Out of some 310,000 compounds screened, about 14,000 (4.5%) showed an effect of 50% or more. Effects have a minus sign here. The sample as a whole holds a higher share of strong results than the screen did.
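Also: peak tail current of the secondary pulse compared with the same well before compound.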

These compounds were tested against human ether-à-go-go-related gene (hERG) potassium channel (human, UniProt Q12809) (assay: primary screen, population patch clamp on CHO cells stably expressing hERG; higher = less effect of the substance).
human ether-à-go-go-related gene (hERG) potassium channel, sequence (Q12809 whole entry, looked up): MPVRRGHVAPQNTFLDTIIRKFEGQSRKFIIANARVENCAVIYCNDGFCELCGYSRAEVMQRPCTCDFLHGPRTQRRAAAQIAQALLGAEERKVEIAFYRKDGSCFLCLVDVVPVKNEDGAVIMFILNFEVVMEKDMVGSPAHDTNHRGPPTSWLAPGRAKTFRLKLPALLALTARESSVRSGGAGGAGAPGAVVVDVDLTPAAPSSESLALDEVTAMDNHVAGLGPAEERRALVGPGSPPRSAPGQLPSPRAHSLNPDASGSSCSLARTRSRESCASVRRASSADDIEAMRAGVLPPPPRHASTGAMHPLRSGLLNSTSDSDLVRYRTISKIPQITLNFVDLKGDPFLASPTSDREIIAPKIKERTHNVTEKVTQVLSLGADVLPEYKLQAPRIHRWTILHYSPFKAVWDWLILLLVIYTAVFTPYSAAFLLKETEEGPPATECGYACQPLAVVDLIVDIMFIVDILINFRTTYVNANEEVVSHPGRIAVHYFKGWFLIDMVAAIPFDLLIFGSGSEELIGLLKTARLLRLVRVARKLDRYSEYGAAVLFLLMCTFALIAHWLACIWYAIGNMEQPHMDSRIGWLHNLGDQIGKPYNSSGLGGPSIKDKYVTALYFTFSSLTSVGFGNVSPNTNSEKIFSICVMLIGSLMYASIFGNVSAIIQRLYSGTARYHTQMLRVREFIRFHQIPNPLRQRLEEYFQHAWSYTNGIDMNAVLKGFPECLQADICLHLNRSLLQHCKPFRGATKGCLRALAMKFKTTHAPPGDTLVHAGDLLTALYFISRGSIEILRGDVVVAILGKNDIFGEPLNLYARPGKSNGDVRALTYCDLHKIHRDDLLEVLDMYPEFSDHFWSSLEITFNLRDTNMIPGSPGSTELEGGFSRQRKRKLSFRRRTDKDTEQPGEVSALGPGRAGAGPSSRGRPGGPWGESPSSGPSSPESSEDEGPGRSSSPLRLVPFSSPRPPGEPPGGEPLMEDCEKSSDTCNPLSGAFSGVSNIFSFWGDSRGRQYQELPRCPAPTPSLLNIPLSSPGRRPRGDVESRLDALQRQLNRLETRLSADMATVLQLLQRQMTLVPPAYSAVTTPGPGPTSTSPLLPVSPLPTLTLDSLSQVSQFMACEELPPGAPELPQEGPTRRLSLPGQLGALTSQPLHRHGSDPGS
With `O=C(CCN1C(=O)C2C3C=CC(C3)C2C1=O)N1CCN(c2cccc(Cl)c2)CC1` (stereo not drawn) the “hERG current change (%, negative = inhibition) at 10uM” value was -38.4%.
With `Cc1[nH]c2c(Cl)cccc2c(=O)c1CN1CCCC1` the “hERG current change (%, negative = inhibition) at 10uM” value was -10.6%.
With `Cc1ccc(C(=O)N(C)CC(=O)Nc2cccc(C)c2C)o1` the “hERG current change (%, negative = inhibition) at 10uM” value was 9.83%.
`CCn1nc(C)cc1C(=O)NC1CCCc2c1cnn2-c1cc(F)cc(F)c1` (stereo not drawn) was tested, and the “hERG current change (%, negative = inhibition) at 10uM” value was -5.58%.
`CCOC(=O)N1CCN(CC(O)COc2ccc(-c3ccccc3)cc2)CC1.Cl` (stereo not drawn) was tested, and the “hERG current change (%, negative = inhibition) at 10uM” value was -60.3%.
For `Fc1ccc(NC(=S)NC2CC3CCCC(C2)N3Cc2cccs2)cc1` (stereo not drawn), the “hERG current change (%, negative = inhibition) at 10uM” value was -59.5%.
With `O=C(COc1ccc2c3c(c(=O)oc2c1)CCC3)NC1CCCCC1` the “hERG current change (%, negative = inhibition) at 10uM” value was 4.83%.
With `CC(C)N1CCC(N2CCN(CCCn3cccn3)CC2CCO)CC1` (stereo not drawn) the “hERG current change (%, negative = inhibition) at 10uM” value was -28%.
In the case of `O=C(NC1CCN(C(=S)NCc2ccco2)CC1)c1ccc(F)cc1`, the “hERG current change (%, negative = inhibition) at 10uM” value is reported as -51.6%.
For `CCC(=O)Nc1sc2c(c1C(N)=O)CCC2`, the “hERG current change (%, negative = inhibition) at 10uM” value was -15.7%.
`C=CCn1nc([N+](=O)[O-])nc1Sc1cccc2cccnc12` was tested, and the “hERG current change (%, negative = inhibition) at 10uM” value was -2.55%.
In the case of `Cn1cc(CN2CCCC(C(=O)c3cc(F)ccc3F)C2)c2ccccc21` (stereo not drawn), the “hERG current change (%, negative = inhibition) at 10uM” value is reported as -31.1%.
For `O=C(N/N=C\c1ccccn1)c1ccccc1O`, the “hERG current change (%, negative = inhibition) at 10uM” value was 11%.
In the case of `Cc1ccccc1C1NC(=S)NC2=C1C(=O)CC(C)(C)C2` (stereo not drawn), the “hERG current change (%, negative = inhibition) at 10uM” value is reported as 18.5%.
For `CCNC(=S)N1CCC(NC(=O)c2ccco2)CC1`, the “hERG current change (%, negative = inhibition) at 10uM” value was 6.16%.
`COc1cnc(-c2ccccn2)nc1N(C)C` was tested, and the “hERG current change (%, negative = inhibition) at 10uM” value was -1.39%.
For `COc1ccc(NS(=O)(=O)c2ccc(C)c(C(=O)NC3CCN(Cc4ccccc4)CC3)c2)cc1`, the “hERG current change (%, negative = inhibition) at 10uM” value was -51.1%.
In the case of `CC/C(=N/N=C(\CC)c1ccccc1)c1ccccc1`, the “hERG current change (%, negative = inhibition) at 10uM” value is reported as 5.16%.
For `COc1cc(/C=N/Nc2ncc(C(F)(F)F)cc2Cl)cc(OC)c1O`, the “hERG current change (%, negative = inhibition) at 10uM” value was -64.8%.
For `O=C(CN1C(=O)NC2(CCCCC2)C1=O)N1CCN(S(=O)(=O)c2ccc(Cl)s2)CC1`, the “hERG current change (%, negative = inhibition) at 10uM” value was 4.79%.
For `CCCc1nc2oc3c(NCc4ccccn4)ncnc3c2c2c1COC(C)(C)C2`, the “hERG current change (%, negative = inhibition) at 10uM” value was -17.8%.
`CC(C)CC(C(=O)NC1CCCC1)N(Cc1cccs1)C(=O)c1snc(C(N)=O)c1N` (stereo not drawn) was tested, and the “hERG current change (%, negative = inhibition) at 10uM” value was -40.5%.
In the case of `CCOC(=O)N1CCC(N(CCN(C)C)C(=S)Nc2ccccc2C)CC1`, the “hERG current change (%, negative = inhibition) at 10uM” value is reported as 3.33%.
In the case of `CC1C(=O)C(C)C(c2ccc([N+](=O)[O-])cc2)NC1c1ccc([N+](=O)[O-])cc1` (stereo not drawn), the “hERG current change (%, negative = inhibition) at 10uM” value is reported as -46%.
With `CCOc1cccc(CNc2ccc(O)cc2)c1OCc1ccc(Cl)cc1` the “hERG current change (%, negative = inhibition) at 10uM” value was 10.3%.
With `COc1ccc(S(=O)(=O)N2CCN(C(=O)c3ccc([N+](=O)[O-])o3)CC2)cc1` the “hERG current change (%, negative = inhibition) at 10uM” value was -51.3%.
For `CC1CCN(c2nnc(-c3cccs3)c3ccccc23)CC1`, the “hERG current change (%, negative = inhibition) at 10uM” value was -41.6%.
With `Cc1nnc(-c2cccc(C(F)(F)F)c2)nc1N1CCOCC1` the “hERG current change (%, negative = inhibition) at 10uM” value was -74.1%.
For `Cc1ccc(NC(=O)CN(C)S(=O)(=O)c2cccc3cccnc23)c(C)c1`, the “hERG current change (%, negative = inhibition) at 10uM” value was 4.3%.
`O=C(NCCC1=CCCCC1)c1cc(-c2ccccn2)nc2ccccc12` was tested, and the “hERG current change (%, negative = inhibition) at 10uM” value was 8.77%.
`Cc1ccccc1NC(=O)CCc1nnc2ccc(N3CCC4(CC3)OCCO4)nn12` was tested, and the “hERG current change (%, negative = inhibition) at 10uM” value was 8.74%.
In the case of `N#Cc1ccc(NCC(=O)N2CCN(S(=O)(=O)c3ccccc3)CC2)cc1`, the “hERG current change (%, negative = inhibition) at 10uM” value is reported as -70.2%.
`O=C(C[n+]1ccc(/C=N/O)cc1)N(Cc1ccccc1)Cc1ccccc1.[Cl-]` was tested, and the “hERG current change (%, negative = inhibition) at 10uM” value was 0.798%.
For `Nc1cc(N)cc(C(=O)Nc2ccc3c(c2)C(=O)NC3=O)c1`, the “hERG current change (%, negative = inhibition) at 10uM” value was 12.1%.
With `O=S(=O)(NC1CCSc2ccccc21)c1ccc(Cl)nc1` (stereo not drawn) the “hERG current change (%, negative = inhibition) at 10uM” value was -18.1%.
For `Cc1cc(NC(=O)CSc2ccc3nnc(-c4cccc(F)c4)n3n2)no1`, the “hERG current change (%, negative = inhibition) at 10uM” value was -14.3%.
In the case of `O=C(NCCCNc1ccc([N+](=O)[O-])cc1Cl)c1ccccc1F`, the “hERG current change (%, negative = inhibition) at 10uM” value is reported as -4.03%.
In the case of `COc1ccc(C2(C(=O)Nc3ccccc3)CCOCC2)cc1`, the “hERG current change (%, negative = inhibition) at 10uM” value is reported as -14.2%.
With `Clc1ccc2c(NCc3ccccn3)ccnc2c1` the “hERG current change (%, negative = inhibition) at 10uM” value was -39.7%.
In the case of `CC(C)(C)NC(=O)/C(=C\c1ccccc1F)NC(=O)c1ccc([N+](=O)[O-])cc1`, the “hERG current change (%, negative = inhibition) at 10uM” value is reported as -35.3%.
For `O=C(/C=C/c1cccc([N+](=O)[O-])c1)NCc1cccnc1`, the “hERG current change (%, negative = inhibition) at 10uM” value was -14%.
For `O=C1CCC(C(=O)N2CCCC2)CN1CCc1cccc(F)c1` (stereo not drawn), the “hERG current change (%, negative = inhibition) at 10uM” value was 4.37%.
